# Measured potencies and affinities stand elsewhere.
# Tests used:
# Staphylococcus aureus = conditions: Concentration 32 ug.mL-1;; ASSAY_TEST Inhibition of Bacterial Growth; detection method Absorption (OD600); MEDIA CAMHB; plate type 384well; NBS; CORNING #3640; time 18 hr
# Escherichia coli = conditions: Concentration 32 ug.mL-1;; ASSAY_TEST Inhibition of Bacterial Growth; detection method Absorption (OD600); MEDIA CAMHB; plate type 384well; NBS; CORNING #3640; time 18 hr
smiles,measurement,setting,value
CC(C)NC(=O)Cn1nc2n(Cc3ccco3)c(=O)c3sccc3n2c1=O,Inhibition,Staphylococcus aureus,9.36%
same,Inhibition,Escherichia coli,3.27%
O=C(Cn1nc2ccc(SC3CCCCC3)nn2c1=O)Nc1ccc2c(c1)OCO2,Inhibition,Staphylococcus aureus,-7.41%
same,Inhibition,Escherichia coli,-17.56%
Cc1ccc(N(CC(=O)OC(C)(C)C)S(=O)(=O)c2ccc3nnc(C)n3c2)cc1,Inhibition,Staphylococcus aureus,2.37%
same,Inhibition,Escherichia coli,-3.61%
CN(C(=O)Cn1nc2nc(Nc3ccc(F)cc3)ccn2c1=O)c1ccccc1,Inhibition,Staphylococcus aureus,-13.79%
same,Inhibition,Escherichia coli,-1.66%
CCc1nnc2c(S(=O)(=O)N(Cc3cccc(OC)c3)c3ccccc3)cccn12,Inhibition,Staphylococcus aureus,13.09%
same,Inhibition,Escherichia coli,-2.65%
N#CCn1nc2n(Cc3ccccc3)c(=O)c3ccc(C(=O)NC4CCCCC4)cc3n2c1=O,Inhibition,Staphylococcus aureus,-2.91%
same,Inhibition,Escherichia coli,-12.22%
O=c1c2sccc2n2c(=O)n(Cc3ccc(Br)cc3)nc2n1Cc1cccs1,Inhibition,Staphylococcus aureus,-10.81%
same,Inhibition,Escherichia coli,-9.69%
CC1CCN(C(=O)Cn2nc3n(Cc4cccs4)c(=O)c4sccc4n3c2=O)CC1,Inhibition,Staphylococcus aureus,3.66%
same,Inhibition,Escherichia coli,-8.96%
Cc1ccc(NC(=O)Cn2nc3c4cc(-c5ccc(C)c(C)c5)nn4ccn3c2=O)c(C)c1,Inhibition,Staphylococcus aureus,-8.87%
same,Inhibition,Escherichia coli,-22.36%
COc1cc(NC(=O)Cn2nc3ccc(-c4ccc(C)c(C)c4)nn3c2=O)cc(OC)c1,Inhibition,Staphylococcus aureus,8.96%
same,Inhibition,Escherichia coli,-5.07%
CCC(Sc1nnc2c(=O)n(-c3ccccc3)ccn12)C(=O)Nc1ccc(OC)cc1OC (stereo unspecified),Inhibition,Staphylococcus aureus,10.76%
same,Inhibition,Escherichia coli,0.69%
COc1ccccc1N1CCN(C(=O)Cn2nc3c(Oc4ccc(C)cc4)nccn3c2=O)CC1,Inhibition,Staphylococcus aureus,6.41%
same,Inhibition,Escherichia coli,0.36%
O=S(=O)(c1ccc2nncn2c1)N(Cc1ccccc1F)c1ccc(F)c(F)c1,Inhibition,Staphylococcus aureus,-7.25%
same,Inhibition,Escherichia coli,-4.39%
Cc1ccc(NC(=O)Cn2nc3c(Sc4ccccc4)nccn3c2=O)c(C)c1,Inhibition,Staphylococcus aureus,5.22%
same,Inhibition,Escherichia coli,-4.74%
CCc1ccc(N(Cc2ccccc2F)S(=O)(=O)c2cccn3c(CC)nnc23)cc1,Inhibition,Staphylococcus aureus,-9.17%
same,Inhibition,Escherichia coli,1.03%
COc1cccc(-n2ccn3c(SCC(=O)c4cc(C)ccc4C)nnc3c2=O)c1,Inhibition,Staphylococcus aureus,11.66%
same,Inhibition,Escherichia coli,-1.7%
O=c1n(Cc2cccc(Br)c2)nc2ccc(-c3ccccc3)nn12,Inhibition,Staphylococcus aureus,4.53%
same,Inhibition,Escherichia coli,-3.48%
Cc1nnc2c(=O)n(CC(=O)Nc3ccccc3Br)c3ccccc3n12,Inhibition,Staphylococcus aureus,16.36%
same,Inhibition,Escherichia coli,5.04%
COc1cccc(-n2ccn3c(SCC(=O)N4CCN(c5ccc(F)cc5)CC4)nnc3c2=O)c1,Inhibition,Staphylococcus aureus,6.4%
same,Inhibition,Escherichia coli,-17.03%
CCOc1ccc(-n2ccn3c(SCC(=O)NCc4cccc(OC)c4OC)nnc3c2=O)cc1,Inhibition,Staphylococcus aureus,12.04%
same,Inhibition,Escherichia coli,-1.13%
CCc1ccccc1NC(=O)Cn1nc2c(SC3CCCCC3)nccn2c1=O,Inhibition,Staphylococcus aureus,7.59%
same,Inhibition,Escherichia coli,-2.96%
CCOC(=O)c1ccccc1NC(=O)Cn1c(=O)c2nnc(C(C)C)n2c2ccccc21,Inhibition,Staphylococcus aureus,9.86%
same,Inhibition,Escherichia coli,0.49%
O=C(CSc1nc2ccccc2n2cnnc12)N1CCN(c2ccc(F)cc2)CC1,Inhibition,Staphylococcus aureus,13.82%
same,Inhibition,Escherichia coli,1.79%
COC(=O)c1ccc(NC(=O)Cn2nc3c(Oc4ccccc4C)nccn3c2=O)cc1,Inhibition,Staphylococcus aureus,-13.52%
same,Inhibition,Escherichia coli,1.22%
CCc1ccccc1Sc1nccn2c(=O)n(CC(=O)N3CCN(c4ccccc4)CC3)nc12,Inhibition,Staphylococcus aureus,-10.72%
same,Inhibition,Escherichia coli,-11.22%
COc1ccc(Cl)cc1NC(=O)Cn1nc2ccc(Sc3ccccc3)nn2c1=O,Inhibition,Staphylococcus aureus,-3.52%
same,Inhibition,Escherichia coli,-9.25%
CCOc1ccc(N(Cc2cccc(F)c2)S(=O)(=O)c2ccc3nncn3c2)cc1,Inhibition,Staphylococcus aureus,8.4%
same,Inhibition,Escherichia coli,-7.52%
Cc1cc(C)cc(NC(=O)CSc2nnc3c(=O)n(-c4ccc(Br)cc4)ccn23)c1,Inhibition,Staphylococcus aureus,9.26%
same,Inhibition,Escherichia coli,-3.09%
CC(C)c1nnc2c(SCC(=O)Nc3cccc(Br)c3)nc3ccccc3n12,Inhibition,Staphylococcus aureus,4.41%
same,Inhibition,Escherichia coli,-8.3%
CCc1ccccc1NC(=O)Cn1nc2c(SCc3ccc(Cl)cc3)nccn2c1=O,Inhibition,Staphylococcus aureus,9.03%
same,Inhibition,Escherichia coli,-5.25%
NC(=O)CSc1nnc2c(=O)n(-c3ccccc3)ccn12,Inhibition,Staphylococcus aureus,9.05%
same,Inhibition,Escherichia coli,0.29%
COc1ccc(N(Cc2cccc(Cl)c2)S(=O)(=O)c2ccc3nnc(C)n3c2)cc1,Inhibition,Staphylococcus aureus,13.9%
same,Inhibition,Escherichia coli,0.81%
CC(C)CCNC(=O)Cn1nc2n(Cc3cccs3)c(=O)c3sccc3n2c1=O,Inhibition,Staphylococcus aureus,3.31%
same,Inhibition,Escherichia coli,-5.47%
